# Test results published in the supplement of paper PMC10849652.
# Of roughly 7,900 targets only a part is listed; those with a hit were picked by preference. About 0.6% of all pairs of compound and target were hits. Values without a mark were called inactive.
# What was measured:
# Assay in all cases: log2 fold change, soluble protein after heating vs DMSO (PISA); higher = thermal stabilisation; K562 cells, 10 uM, 30 min; active = over 0.2 and 3.5 SD of the protein, either way, in both replicates (recomputed)
# [1] = compound: CC[C@@H]1C(=O)N(C)c2cnc(Nc3ccc(C(=O)NC4CCN(C)CC4)cc3OC)nc2N1C1CCCC1
# Outline: (§1)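 K562 cells at 2×10^6 cells/mL were treated for 30 min with 10 μM compound, and aliquots were heated for 3 min over 48°C-58°C before pooling. Extraction used PBS with 0.5% NP-40 at 4°C, and soluble protein was the supernatant after 21,000xg for 90 min, measured by TMTpro 16plex LC-MS/MS with channel sums equalised. Thermal stability values, relative to control samples and from duplicates, are log2 fold changes.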
# volasertib = compound: CC[C@@H]1C(=O)N(C)c2cnc(Nc3ccc(C(=O)N[C@H]4CC[C@H](N5CCN(CC6CC6)CC5)CC4)cc3OC)nc2N1C(C)C [volasertib]
# Outline: as §1
# [2] = compound: CC[C@H](C)N1C=C(C2=C(C=C(C=C21)C3=CN=C(C=C3)N4CCNCC4)C(=O)NCC5=C(C=C(NC5=O)C)C)C
# Outline: as §1
# epoxomicin = compound: CC[C@H](C)[C@@H](C(=O)N[C@@H]([C@@H](C)O)C(=O)N[C@@H](CC(C)C)C(=O)[C@]1(CO1)C)NC(=O)[C@H]([C@@H](C)CC)N(C)C(=O)C [epoxomicin]
# Outline: as §1
# [3] = compound: CCn1c(C(=O)N(C2CC2)C2CC2)cc2c3c(ncn3C)c(Nc3cc(C)n(C)n3)nc21
# Outline: as §1
# [4] = compound: CCn1cc(-c2ccnc3[nH]c(-c4cccc(CN(C)C)c4)cc23)c(-c2ccc(NC(=O)N(C)C)cc2)n1
# Outline: as §1
# [5] = compound: CN(C)CC(=O)Nc1ccc2[nH]c(=O)c3ccccc3c2c1
# Outline: as §1
# rosiglitazone = compound: CN(CCOC1=CC=C(C=C1)C[C@H]2C(=O)NC(=O)S2)C3=CC=CC=N3 (racemic) [rosiglitazone]
# Outline: as §1
# [6] = compound: CN1C2=C(C3=C1C(=O)N(N=C3)CC4=CC(=CC=C4)N)SC(=C2)S(=O)C
# Outline: as §1
# [7] = compound: CN1CCC(CNc2ccc3ncc(-c4cccc(OC(F)(F)F)c4)n3n2)CC1
# Outline: as §1
# saracatinib = compound: CN1CCN(CCOc2cc(OC3CCOCC3)c3c(Nc4c(Cl)ccc5c4OCO5)ncnc3c2)CC1 [saracatinib]
# Outline: as §1
# sotrastaurin = compound: CN1CCN(c2nc(C3=C(c4c[nH]c5ccccc45)C(=O)NC3=O)c3ccccc3n2)CC1 [sotrastaurin]
# Outline: as §1
# alvocidib = compound: CN1CC[C@H](c2c(O)cc(O)c3c(=O)cc(-c4ccccc4Cl)oc23)[C@H](O)C1 [alvocidib]
# Outline: as §1
# Tubastatin A = compound: CN1CCc2c(c3ccccc3n2Cc2ccc(C(=O)NO)cc2)C1 [Tubastatin A]
# Outline: as §1
# [8] = compound: CNC(=O)C1=CC=CC=C1NC2=NC(=NC=C2Cl)NC3=C(C=C(C=C3)N4CCOCC4)OC
# Outline: as §1
# defactinib = compound: CNC(=O)c1ccc(Nc2ncc(C(F)(F)F)c(NCc3nccnc3N(C)S(C)(=O)=O)n2)cc1 [defactinib]
# Outline: as §1
# rucaparib = compound: CNCc1ccc(-c2[nH]c3cc(F)cc4c3c2CCNC4=O)cc1 [rucaparib]
# Outline: as §1
# [9] = compound: CNc1nc(-c2ccc3c(N)n[nH]c3c2)cc(N2C[C@@H](C(=O)NC3CCCCC3)CC[C@H]2C)n1
# Outline: as §1
# encorafenib = compound: COC(=O)N[C@@H](C)CNc1nccc(-c2cn(C(C)C)nc2-c2cc(Cl)cc(NS(C)(=O)=O)c2F)n1 [encorafenib]
# Outline: as §1
# [10] = compound: COC(=O)[C@H](CCSC)NC(=O)C1=C(C=C(C=C1)NC[C@H](CS)N)C2=CC=CC=C2
# Outline: as §1
# Chain of UniProt Q8WWY3 (Q8WWY3 whole entry, looked up): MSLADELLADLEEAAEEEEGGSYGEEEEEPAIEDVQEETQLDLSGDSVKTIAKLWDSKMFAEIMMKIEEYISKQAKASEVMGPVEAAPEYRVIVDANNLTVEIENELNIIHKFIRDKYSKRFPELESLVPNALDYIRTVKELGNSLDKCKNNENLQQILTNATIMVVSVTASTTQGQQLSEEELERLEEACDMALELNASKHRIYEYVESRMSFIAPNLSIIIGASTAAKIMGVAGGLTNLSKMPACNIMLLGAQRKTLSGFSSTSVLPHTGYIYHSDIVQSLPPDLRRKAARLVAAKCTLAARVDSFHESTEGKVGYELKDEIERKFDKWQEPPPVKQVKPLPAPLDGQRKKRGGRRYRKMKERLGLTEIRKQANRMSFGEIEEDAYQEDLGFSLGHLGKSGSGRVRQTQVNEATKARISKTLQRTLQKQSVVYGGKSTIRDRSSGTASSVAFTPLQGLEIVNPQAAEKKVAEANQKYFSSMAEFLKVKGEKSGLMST
# Chain of UniProt P09884 (P09884 whole entry, looked up): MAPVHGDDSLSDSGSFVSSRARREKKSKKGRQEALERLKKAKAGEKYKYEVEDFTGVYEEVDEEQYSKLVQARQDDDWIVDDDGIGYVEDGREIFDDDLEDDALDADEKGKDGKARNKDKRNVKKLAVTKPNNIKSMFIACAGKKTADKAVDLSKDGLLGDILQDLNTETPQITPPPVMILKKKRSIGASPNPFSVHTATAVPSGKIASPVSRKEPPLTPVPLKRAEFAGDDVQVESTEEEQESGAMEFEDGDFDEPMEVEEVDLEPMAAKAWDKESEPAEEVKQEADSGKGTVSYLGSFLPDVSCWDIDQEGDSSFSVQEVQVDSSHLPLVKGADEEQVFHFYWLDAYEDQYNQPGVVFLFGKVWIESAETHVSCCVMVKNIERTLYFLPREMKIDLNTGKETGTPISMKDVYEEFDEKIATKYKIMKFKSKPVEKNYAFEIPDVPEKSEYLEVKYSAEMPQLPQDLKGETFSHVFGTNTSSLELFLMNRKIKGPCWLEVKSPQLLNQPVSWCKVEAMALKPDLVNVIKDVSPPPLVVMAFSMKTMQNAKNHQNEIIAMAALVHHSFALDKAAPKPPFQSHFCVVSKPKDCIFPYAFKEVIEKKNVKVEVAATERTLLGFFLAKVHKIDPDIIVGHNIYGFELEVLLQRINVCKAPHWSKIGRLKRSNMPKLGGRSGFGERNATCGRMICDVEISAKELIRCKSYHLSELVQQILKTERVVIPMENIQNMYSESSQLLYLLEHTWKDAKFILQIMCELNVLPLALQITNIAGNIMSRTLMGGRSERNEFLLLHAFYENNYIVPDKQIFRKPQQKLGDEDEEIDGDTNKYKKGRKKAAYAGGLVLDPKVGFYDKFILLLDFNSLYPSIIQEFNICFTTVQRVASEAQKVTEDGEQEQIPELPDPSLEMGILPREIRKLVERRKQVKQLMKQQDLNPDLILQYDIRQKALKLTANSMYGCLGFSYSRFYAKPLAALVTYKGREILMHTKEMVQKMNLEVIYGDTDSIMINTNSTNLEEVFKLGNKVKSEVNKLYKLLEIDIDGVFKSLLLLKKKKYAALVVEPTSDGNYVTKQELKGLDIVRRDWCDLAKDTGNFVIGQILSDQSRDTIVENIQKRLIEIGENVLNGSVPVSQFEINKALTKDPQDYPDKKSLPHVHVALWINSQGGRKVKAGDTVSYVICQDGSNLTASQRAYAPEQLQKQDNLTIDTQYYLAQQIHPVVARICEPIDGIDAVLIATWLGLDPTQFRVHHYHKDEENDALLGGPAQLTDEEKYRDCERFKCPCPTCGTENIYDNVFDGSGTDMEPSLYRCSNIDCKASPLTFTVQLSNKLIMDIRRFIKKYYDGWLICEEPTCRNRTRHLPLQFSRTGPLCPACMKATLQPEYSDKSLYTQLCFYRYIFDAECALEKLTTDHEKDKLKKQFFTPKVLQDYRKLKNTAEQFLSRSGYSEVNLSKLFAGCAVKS
# Chain of UniProt O15305 (O15305 whole entry, looked up): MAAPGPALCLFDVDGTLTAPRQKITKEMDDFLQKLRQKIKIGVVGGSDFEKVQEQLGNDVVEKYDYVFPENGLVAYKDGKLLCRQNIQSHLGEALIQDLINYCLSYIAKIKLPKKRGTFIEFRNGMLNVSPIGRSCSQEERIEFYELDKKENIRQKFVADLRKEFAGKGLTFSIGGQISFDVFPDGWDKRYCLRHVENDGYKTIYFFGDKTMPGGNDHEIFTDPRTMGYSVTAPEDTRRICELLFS
# Chain of UniProt P48556 (P48556 whole entry, looked up): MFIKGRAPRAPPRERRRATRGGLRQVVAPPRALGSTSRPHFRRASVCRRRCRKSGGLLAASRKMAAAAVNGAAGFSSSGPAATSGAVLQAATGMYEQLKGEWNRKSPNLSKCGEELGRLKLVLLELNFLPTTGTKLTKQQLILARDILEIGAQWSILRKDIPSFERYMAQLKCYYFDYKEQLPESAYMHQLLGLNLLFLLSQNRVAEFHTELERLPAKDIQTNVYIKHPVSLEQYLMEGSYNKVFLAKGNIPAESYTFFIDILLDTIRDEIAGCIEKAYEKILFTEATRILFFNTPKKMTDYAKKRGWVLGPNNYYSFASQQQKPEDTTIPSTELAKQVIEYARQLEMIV
# Chain of UniProt P43686 (P43686 whole entry, looked up): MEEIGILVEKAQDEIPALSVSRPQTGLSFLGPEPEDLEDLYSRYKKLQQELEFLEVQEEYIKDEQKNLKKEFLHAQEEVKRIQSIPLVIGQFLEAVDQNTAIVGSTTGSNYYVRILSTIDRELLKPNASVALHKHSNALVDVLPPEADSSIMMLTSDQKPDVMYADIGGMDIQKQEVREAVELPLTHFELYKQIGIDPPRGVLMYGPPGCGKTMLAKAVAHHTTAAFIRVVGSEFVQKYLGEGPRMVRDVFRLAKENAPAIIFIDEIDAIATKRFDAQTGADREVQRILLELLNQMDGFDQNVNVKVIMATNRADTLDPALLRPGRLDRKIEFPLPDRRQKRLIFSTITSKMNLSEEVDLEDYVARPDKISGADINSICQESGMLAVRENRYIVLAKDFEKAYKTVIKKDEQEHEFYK
# Chain of UniProt P27986 (P27986 whole entry, looked up): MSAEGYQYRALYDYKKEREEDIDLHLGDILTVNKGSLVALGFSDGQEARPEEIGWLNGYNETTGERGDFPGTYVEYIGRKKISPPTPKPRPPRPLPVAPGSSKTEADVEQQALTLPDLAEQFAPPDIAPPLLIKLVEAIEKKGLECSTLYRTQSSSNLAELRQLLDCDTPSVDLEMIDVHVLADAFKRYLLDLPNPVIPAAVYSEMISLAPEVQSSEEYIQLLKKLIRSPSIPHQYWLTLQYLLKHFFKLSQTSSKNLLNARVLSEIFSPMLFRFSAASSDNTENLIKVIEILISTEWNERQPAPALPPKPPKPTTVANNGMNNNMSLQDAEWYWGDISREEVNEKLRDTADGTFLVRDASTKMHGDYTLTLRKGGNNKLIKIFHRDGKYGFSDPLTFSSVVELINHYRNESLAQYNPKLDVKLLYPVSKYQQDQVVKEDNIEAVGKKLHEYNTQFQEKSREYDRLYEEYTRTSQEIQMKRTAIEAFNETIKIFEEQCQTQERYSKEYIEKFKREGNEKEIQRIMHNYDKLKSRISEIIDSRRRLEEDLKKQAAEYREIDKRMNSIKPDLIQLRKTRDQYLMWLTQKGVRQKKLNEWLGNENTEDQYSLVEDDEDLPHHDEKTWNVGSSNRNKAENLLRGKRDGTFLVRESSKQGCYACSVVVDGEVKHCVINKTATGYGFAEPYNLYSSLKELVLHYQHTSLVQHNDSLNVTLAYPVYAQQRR
# Chain of UniProt Q8IWE5 (Q8IWE5 whole entry, looked up): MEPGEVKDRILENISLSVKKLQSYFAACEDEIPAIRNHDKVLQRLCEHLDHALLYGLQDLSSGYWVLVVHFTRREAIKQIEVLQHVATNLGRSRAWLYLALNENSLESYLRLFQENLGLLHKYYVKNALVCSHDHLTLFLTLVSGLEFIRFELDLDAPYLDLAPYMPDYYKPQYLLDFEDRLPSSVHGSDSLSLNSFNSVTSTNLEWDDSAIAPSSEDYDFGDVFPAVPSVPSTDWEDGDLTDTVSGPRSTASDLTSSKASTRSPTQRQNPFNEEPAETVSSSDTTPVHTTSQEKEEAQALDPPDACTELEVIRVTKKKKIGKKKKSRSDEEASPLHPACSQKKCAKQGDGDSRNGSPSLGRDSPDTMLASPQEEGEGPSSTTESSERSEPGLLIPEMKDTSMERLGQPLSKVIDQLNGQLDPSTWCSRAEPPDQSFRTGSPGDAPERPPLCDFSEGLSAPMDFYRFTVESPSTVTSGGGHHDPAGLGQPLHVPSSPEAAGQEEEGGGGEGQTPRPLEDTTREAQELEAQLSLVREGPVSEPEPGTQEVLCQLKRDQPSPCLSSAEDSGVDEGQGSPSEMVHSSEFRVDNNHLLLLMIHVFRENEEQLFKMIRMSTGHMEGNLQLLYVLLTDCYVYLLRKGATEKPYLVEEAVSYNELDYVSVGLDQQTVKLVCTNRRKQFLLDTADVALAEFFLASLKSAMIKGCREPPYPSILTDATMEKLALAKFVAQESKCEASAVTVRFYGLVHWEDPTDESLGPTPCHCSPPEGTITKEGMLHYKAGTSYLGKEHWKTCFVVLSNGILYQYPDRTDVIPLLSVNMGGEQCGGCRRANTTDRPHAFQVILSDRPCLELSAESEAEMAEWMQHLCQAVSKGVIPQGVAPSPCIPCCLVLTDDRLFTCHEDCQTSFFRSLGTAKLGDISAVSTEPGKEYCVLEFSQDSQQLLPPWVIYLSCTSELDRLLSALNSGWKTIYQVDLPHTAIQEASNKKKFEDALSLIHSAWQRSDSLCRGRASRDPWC
# Chain of UniProt Q8NAV1 (Q8NAV1 whole entry, looked up): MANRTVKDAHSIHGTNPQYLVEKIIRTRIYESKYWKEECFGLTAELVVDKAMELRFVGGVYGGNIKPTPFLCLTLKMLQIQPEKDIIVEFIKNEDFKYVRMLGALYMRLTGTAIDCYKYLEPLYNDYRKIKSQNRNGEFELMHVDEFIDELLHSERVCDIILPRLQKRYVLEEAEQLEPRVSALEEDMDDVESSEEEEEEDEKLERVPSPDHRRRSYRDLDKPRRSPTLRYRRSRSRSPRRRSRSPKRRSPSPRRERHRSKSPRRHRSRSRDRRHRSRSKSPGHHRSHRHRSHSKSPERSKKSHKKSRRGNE
Target,log2 fold change [1],log2 fold change (volasertib),log2 fold change [2],log2 fold change (epoxomicin),log2 fold change [3],log2 fold change [4],log2 fold change [5],log2 fold change (rosiglitazone),log2 fold change [6],log2 fold change [7],log2 fold change (saracatinib),log2 fold change (sotrastaurin),log2 fold change (alvocidib),log2 fold change (Tubastatin A),log2 fold change [8],log2 fold change (defactinib),log2 fold change (rucaparib),log2 fold change [9],log2 fold change (encorafenib),log2 fold change [10]
PNPLA8 (UniProt Q9NP80),-0.048,-0.184,-0.07,0.112,-0.01,-0.07,0.029,0.069,0.003,-0.262 (active),0.022,0.052,0.037,-0.009,-0.021,-0.051,0.038,-0.016,0.026,-0.01
PDCD4 (UniProt Q53EL6),-0.26,-0.585 (active),-0.013,0.055,-0.045,-0.053,0.065,0.056,-0.107,0.011,-0.008,0.138,-0.113,0,0.177,-0.243,-0.113,0.114,0.073,-0.097
PRPF38A (UniProt Q8NAV1),-0.029,-0.016,0,0.048,-0.011,0.031,0.051,0.031,-0.037,-0.081,0.019,0.016,-0.024,-0.024,0.052,-0.036,0.121,-0.035,-0.034,-0.008
POLA1 (UniProt P09884),-0.048,-0.466 (active),0.059,0.045,-0.014,-0.089,0.032,0.046,-0.012,-0.163,0.006,-0.096,-0.163,0.025,0.079,-0.156,-0.126,-0.016,-0.005,-0.035
PMM2 (UniProt O15305),-0.03,-0.021,0.026,-0.021,-0.003,-0.002,-0.049,0.037,-0.076,-0.049,-0.025,0.062,0.006,-0.031,-0.183,0.022,0.018,-0.02,-0.006,0.058
PLEKHM2 (UniProt Q8IWE5),-0.127,-0.177,0.009,0.037,-0.051,-0.175,0.003,0.034,-0.04,-0.357 (active),-0.002,-0.047,-0.119,0.029,-0.215,-0.054,-0.087,-0.019,0.058,-0.014
POLD3 (UniProt Q15054),-0.147,-0.101,0.008,0.126,-0.071,-0.037,0.067,0.513,0.051,-0.118,-0.035,-0.131,-0.229,0.137,0.01,-0.225,0.018,0.042,0.082,-0.047
PPP1R35 (UniProt Q8TAP8),0.062,0.101,-0.062,0.062,0.009,0.007,-0.004,0.035,0.027,-0.032,0.034,-0.011,-0.03,0.035,-0.029,-0.007,0.019,-0.109,0.072,0.052
PIP4P2 (UniProt Q8N4L2),-0.092,-0.054,-0.07,-0.192,0.053,0.004,-0.018,0.008,-0.016,-0.375 (active),0.056,-0.003,-0.048,0.072,-0.007,0.004,-0.003,-0.106,-0.04,0.093
PSMD8 (UniProt P48556),0.054,0.25,-0.01,-0.286 (active),0.022,0.039,-0.037,-0.048,0.035,0.016,-0.039,-0.032,0.135,0.003,-0.009,0.1,0.003,0.028,0.041,0.043
PSMC4 (UniProt P43686),0.033,0.2,-0.021,-0.379 (active),-0.02,0.086,-0.033,-0.021,0.033,0.06,-0.041,-0.011,0.047,-0.026,-0.032,0.074,0.039,0.037,0.019,0.005
PRPF31 (UniProt Q8WWY3),-0.113,-0.548 (active),0.172,0.049,-0.058,-0.079,0.181,0.104,-0.041,-0.348,-0.093,-0.15,-0.193,0.144,-0.033,-0.456 (active),-0.068,0.033,0.011,-0.037
PRKACA (UniProt P17612),-0.028,-0.046,0.068,-0.072,-0.048,-0.058,0,0.033,-0.003,0.085,0.002,-0.117,-0.012,0.054,-0.104,-0.015,0.061,0.077,0.01,0.072
PCNT (UniProt O95613),0.08,0.131,-0.147,-0.177,-0.105,-0.002,-0.101,0.05,0.158,-0.567 (active),-0.06,0.115,0.067,-0.069,-0.098,0.154,-0.116,0.019,0.037,0.091
PIK3R1 (UniProt P27986),-0.04,-0.142,-0.018,0.036,-0.015,-0.072,-0.002,0.095,-0.064,0.127,0.014,0.001,-0.079,-0.017,-0.014,-0.06,0.052,0.022,0.08,-0.024
